High-throughput results deposited in PubChem by National Center for Advancing Translational Sciences (NCATS).
HPGD block = blocks human HPGD enzyme activity. purified HPGD, NADH fluorescence kinetic, PGE2 substrate. Potency, µM, inactives show at the top dose activity change, negative = inhibition, most hits filed as inhibitors. 4.3% of 150,000 active. AID 894; active means well fitted inhibition curve with a large enough effect, not every such curve was filed as active; inconclusive means small, poorly fitted or top-dose-only effect, or another doubt; inactive means no such curve, though single readings can be large or run the other way; further: potency means the concentration at half of the fitted maximal effect
Target sequence (P15428 whole entry, looked up): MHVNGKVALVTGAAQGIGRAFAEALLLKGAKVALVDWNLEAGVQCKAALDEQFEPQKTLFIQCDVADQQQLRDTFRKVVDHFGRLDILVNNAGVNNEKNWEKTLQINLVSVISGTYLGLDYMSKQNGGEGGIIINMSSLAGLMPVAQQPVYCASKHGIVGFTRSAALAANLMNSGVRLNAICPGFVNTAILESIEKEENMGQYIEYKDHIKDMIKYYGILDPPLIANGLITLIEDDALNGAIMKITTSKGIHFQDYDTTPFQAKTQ
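NADH formation kinetics: reaction with 30 uM PGE2 and 1 mM NAD+ (final), 20 nM enzyme, Tris-HCl pH 8 with Tween 20, after 15 min compound preincubation at room temperature. Fluorescence change, last versus first of five reads.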
IMPase cell inh = IMPase inhibition in cells; P97697; CHO-M1 cells, IP1 accumulation, HTRF TR-FRET ratio; AID 901; inhibition (IP1 accumulation), % at 46.1 µM; 120,000 tested, under 10 active; active means well fitted curve in the direction sought with a large enough effect in the signal ratio, not every such curve was filed as active; inconclusive means small, poorly fitted or top-dose-only effect, or a change in a side signal; inactive means no such curve, though single readings can be large or run the other way; the % refers to the signal ratio;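 further: cells stimulated with carbachol in lithium chloride buffer; plate controls were DMSO basal wells for no effect and reference inhibitor wells for full effect; higher means more IMPase inhibition seen as more IP1 and lower FRET ratio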
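CHO-M1, 2000 cells/well, cultured 16–30 h; cpd up to 46 uM; carbachol (50 uM solution, stimulation buffer w/ 50 mM LiCl, pH 7.4), 30 min 37C; IP-One TR-FRET, 10 min RT; Ex 320/Em 665, 620; Hill-fit AC50.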
ALDH1A1 inh = blocks purified human ALDH1A1 activity | P00352 | AID 1030 | Potency, µM (doses to about 75.3 µM), inactives show top-dose activity, negative = inhibition, actives largely listed as inhibitors | Purified ALDH1A1, NADH fluorescence, propionaldehyde substrate | 7.3% of 220,000 active; active means well fitted inhibition curve with a large enough effect, not every such curve was filed as active; inconclusive means small, poorly fitted or top-dose-only effect, or another doubt; inactive means no such curve, though single readings can be large or run the other way;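 further: potency means the concentration at half of the fitted maximal effect; plate controls were no enzyme wells and a reference inhibitor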
Target sequence (P00352 whole entry, looked up): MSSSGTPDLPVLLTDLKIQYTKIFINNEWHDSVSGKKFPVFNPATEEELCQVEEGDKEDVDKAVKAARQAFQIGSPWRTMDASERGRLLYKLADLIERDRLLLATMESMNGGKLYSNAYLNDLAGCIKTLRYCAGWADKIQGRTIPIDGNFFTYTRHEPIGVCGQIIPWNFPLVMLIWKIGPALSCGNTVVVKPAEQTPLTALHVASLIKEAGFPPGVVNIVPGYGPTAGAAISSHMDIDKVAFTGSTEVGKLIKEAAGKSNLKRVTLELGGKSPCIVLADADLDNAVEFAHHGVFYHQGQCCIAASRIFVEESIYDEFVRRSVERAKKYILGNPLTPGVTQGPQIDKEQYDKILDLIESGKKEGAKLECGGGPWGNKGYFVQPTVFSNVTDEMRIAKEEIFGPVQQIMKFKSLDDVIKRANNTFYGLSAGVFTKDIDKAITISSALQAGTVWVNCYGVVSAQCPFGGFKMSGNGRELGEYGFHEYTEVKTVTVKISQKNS
12-hLO inh = 12-hLO (ALOX12) enzyme inhibition. P18054. purified 12-hLO, xylenol orange hydroperoxide absorbance. Potency, µM (top dose mostly 57.1 µM), for inactives: at the highest dose activity change, negative = inhibition, actives largely listed as inhibitors. 0.12% of 150,000 active. AID 1452; further: potency means the concentration at half of the fitted maximal effect; nearly all actives have a fitted effect of over 55% in size
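Hydroperoxide output read as Fe(III)-xylenol orange absorbance, 573-to-405 nm ratio, after 30 min reaction with 40 uM arachidonic acid. Enzyme: 150 nM purified human 12hLO, 15 min compound preincubation; 25 mM Hepes pH 7.0, room temperature.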
NPSR antagonist = blocks cAMP signaling of the human neuropeptide S receptor; Q6W5P4; CHO-NPSR cells, cAMP TR-FRET, antagonist mode; Potency, µM (titrated, usually from 38.3 µM), for inactives: at the top dose activity change, negative = inhibition, hits mostly inhibitors; 1% of 220,000 active; further: potency means the concentration at half of the fitted maximal effect; nearly all actives have a fitted effect of over 50% in size
IMPase Li inh = cell-permeable IMPase inhibitors with lithium potentiation | AID 1457 | CHO-M1 cells, IP1 TR-FRET (IP-One), carbachol + lithium | Potency, µM (doses to about 59.4 µM), for the others: at the top dose activity, negative = IMPase inhibition, actives largely listed as inhibitors | 0.35% of 210,000 active;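 further: IP1 builds up when IMPase is blocked and the TR-FRET signal falls; potency means the concentration at half of the fitted maximal effect; plate controls were basal vehicle for no effect and high inhibitor control for full effect; nearly all actives have a fitted effect of over 50% in size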
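CHO cells stably expressing M1 receptor (2000/well, cultured 16–30 h) treated 30 min at 37C with compound plus low lithium. Cytosolic IP1 by TR-FRET (665/620 ratio and 620 channel) after 10 min lysis; AC50 by Hill fit.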
Starred values were filed as active, the others as inactive; [ ] = remark or other dose. Hits are enriched below; roughly 8.9% of the tested compounds scored in any of these assays. Unless noted, the call rests on the fitted dose curve; in most records, active means well fitted curve in the direction sought with a large enough effect; inconclusive means small, poorly fitted or top-dose-only effect, or another doubt; inactive means no such curve, though single readings can be large; an effect the other way counts as inactive or inconclusive. Unless noted, on the % scale 0 is the no-effect control and ±100 the full control effect.

For CC(C)N(C(=O)CSc1nn2c(=O)c(C(C)(C)C)nnc2s1)c1ccccc1 the results were HPGD block -20%, IMPase cell inh -8, ALDH1A1 inh 22µM*, 12-hLO inh -1%, NPSR antagonist -28%[46.1 µM] and IMPase Li inh 11%[38.3 µM].
`CC1CN(C2CCN(S(=O)(=O)c3ccc(F)cc3)CC2)CC(C)O1` (stereo not drawn) gave HPGD block -2%, IMPase cell inh 2, ALDH1A1 inh 25µM*, 12-hLO inh -5%, NPSR antagonist 7%[46.1 µM] and IMPase Li inh 23%[38.3 µM].
COC(=O)C1(C(F)(F)F)N=C2Sc3ccccc3N2C(N2CCOCC2)=N1 (stereo not drawn) was read as HPGD block -5%, IMPase cell inh -2, ALDH1A1 inh 6%, 12-hLO inh 4%, NPSR antagonist -10%[46.1 µM] and IMPase Li inh 29%[38.3 µM].
COc1ccc(NC(=O)c2ccc3c(SCC(=O)O)c4c(nc3c2)CCCC4)c(OC)c1 was read as ALDH1A1 inh 7.9µM*, NPSR antagonist 4% and IMPase Li inh -7%.
Screening CC(=O)c1ccc(O)c(CN(C2CCCCC2)C2CCCCC2)c1O returned HPGD block -9%, ALDH1A1 inh 26%[13.5 µM], 12-hLO inh -7%[11.4 µM] and IMPase Li inh -4%.
`COC(=O)C1=C(C)N(c2ccc(F)cc2)C(=O)C1` gave HPGD block -10%, IMPase cell inh -12, ALDH1A1 inh 12%, 12-hLO inh -3%, NPSR antagonist -10%[46.1 µM] and IMPase Li inh 3%.
`COc1ccc(/C=N/NC(=O)c2cccc(NC(=O)c3ccccc3Cl)c2)cc1OC` gave ALDH1A1 inh 4µM*, NPSR antagonist 14% and IMPase Li inh 1%.
For CCCc1cc(-c2n[nH]c(=S)n2C(C)c2ccccc2)cs1 (stereo not drawn) the results were HPGD block 13µM*, IMPase cell inh 7, ALDH1A1 inh inconclusive, 12-hLO inh -30%, NPSR antagonist -7%[46.1 µM] and IMPase Li inh 29%[38.3 µM].
`CC1CN(C(=O)c2ccc(C(=O)c3ccccc3)cc2)CC(C)O1` (stereo not drawn) gave HPGD block 14µM*, IMPase cell inh 1, ALDH1A1 inh inconclusive, 12-hLO inh 3%, NPSR antagonist -3%[46.1 µM] and IMPase Li inh -8%[38.3 µM].
Cn1cc([N+](=O)[O-])c(C(=O)N/N=C/c2cc3c(cc2Br)OCO3)n1 was read as ALDH1A1 inh inconclusive, NPSR antagonist 14% and IMPase Li inh 2%.
`Cc1nn(-c2ccccc2)c2c1C(c1ccc([N+](=O)[O-])cc1)C(C#N)=C(N)O2` (stereo not drawn) gave ALDH1A1 inh 14µM* and NPSR antagonist 15%.
For CCOc1ccccc1-n1c(SCC(=O)NC)nnc1-c1ccco1 the results were HPGD block -5%, IMPase cell inh 3, ALDH1A1 inh 7%, 12-hLO inh -1%, NPSR antagonist -2%[46.1 µM] and IMPase Li inh 5%[38.3 µM].
For Cc1cc2c(=O)oc(-c3ccc(F)cc3)nc2s1 the results were ALDH1A1 inh 16µM*, NPSR antagonist -6% and IMPase Li inh 5%.
`Cc1ccc(/C(COc2ccccc2O)=N\O)cc1` gave HPGD block -14%, IMPase cell inh -2, ALDH1A1 inh 9%, 12-hLO inh -2%, NPSR antagonist -1%[46.1 µM] and IMPase Li inh 6%.
For COc1ccc(-c2cccc(C3CC=CC4C3C(=O)N(Cc3ccccc3)C4c3ccc4ccccc4c3)c2)cc1 (stereo not drawn) the results were NPSR antagonist -29%.
For S=c1[nH]nc(C2CCCCC2)n1/N=C/c1cccs1 the results were HPGD block 13µM*, IMPase cell inh 3, ALDH1A1 inh 22µM*, 12-hLO inh -7%, NPSR antagonist -17%[46.1 µM] and IMPase Li inh 7%[38.3 µM].
`COc1ccc(C2NC(=O)c3sc(=S)n(-c4ccccc4)c3N2)cc1` (stereo not drawn) gave HPGD block -19%, IMPase cell inh 3, ALDH1A1 inh -6%, 12-hLO inh 1%, NPSR antagonist -6%[46.1 µM] and IMPase Li inh 21%[38.3 µM].
`O=C(N/N=C/c1ccc(Br)s1)c1ccccc1[N+](=O)[O-]` gave HPGD block -18%, IMPase cell inh 3, ALDH1A1 inh -2%, 12-hLO inh -11%, NPSR antagonist -19%[46.1 µM] and IMPase Li inh -11%[38.3 µM].
Screening COc1ccccc1NC(=O)CCSCCC(=O)Nc1ccccc1OC returned HPGD block -16%, ALDH1A1 inh 14µM*, 12-hLO inh -3%, NPSR antagonist 1% and IMPase Li inh -1%.
COC(=O)c1cc2occc2n1Cc1c(F)cccc1Cl was read as HPGD block -28%, IMPase cell inh 12, ALDH1A1 inh 13µM*, 12-hLO inh -6%, NPSR antagonist -14%[46.1 µM] and IMPase Li inh 38%[38.3 µM].
For COc1ccc(C2(C)NC(=O)N(Cc3cc(Cl)cc4c3OCOC4)C2=O)cc1OC (stereo not drawn) the results were HPGD block -12%, IMPase cell inh -4, ALDH1A1 inh -3%, 12-hLO inh -5%, NPSR antagonist -5%[46.1 µM] and IMPase Li inh 5%[38.3 µM].
For O=c1c(Cc2c(F)cccc2Cl)c(O)ccn1C1CCCCCC1 the results were ALDH1A1 inh 0%, NPSR antagonist -27% and IMPase Li inh 12%.
For CCCCCn1c(=O)[nH]c2cc(C(=O)NCCc3ccc(OC)c(OC)c3)ccc2c1=O the results were HPGD block -14%, IMPase cell inh -1, ALDH1A1 inh -4%, 12-hLO inh 3%, NPSR antagonist -3%[46.1 µM] and IMPase Li inh -13%[38.3 µM].
Screening O=C(CCS(=O)(=O)Cc1ccccc1F)N1CCc2ccccc2C1 returned HPGD block -10%, IMPase cell inh -9, ALDH1A1 inh 3.5µM*, 12-hLO inh -3%, NPSR antagonist -4%[46.1 µM] and IMPase Li inh -7%[38.3 µM].
`CC(C)CNC(=O)[C@H](Cc1ccccc1)NC(=O)c1ccco1` gave HPGD block -7%, IMPase cell inh 2, ALDH1A1 inh 40µM*, 12-hLO inh -8%, NPSR antagonist -4%[46.1 µM] and IMPase Li inh 39%[38.3 µM].
For CC(C)CCN1CCNC(=O)C1CC(=O)Nc1ccc(F)cc1 (stereo not drawn) the results were HPGD block -14%, IMPase cell inh -6, ALDH1A1 inh 18µM*, 12-hLO inh -5%, NPSR antagonist -12%[46.1 µM] and IMPase Li inh 11%[38.3 µM].
For CCN1CCN(Cc2nc3c(c(=O)n(C)c(=O)n3C)n2Cc2ccccc2Cl)CC1 the results were HPGD block -11%, IMPase cell inh 9, ALDH1A1 inh 0%, 12-hLO inh 0%, NPSR antagonist -1%[46.1 µM] and IMPase Li inh 3%[38.3 µM].
Cc1ccc(/C(O)=C2/C(=O)C(=O)N(CCN3CCOCC3)C2c2ccccn2)cc1 (stereo not drawn) was read as HPGD block -6%, IMPase cell inh 1, ALDH1A1 inh inconclusive, 12-hLO inh -10%, NPSR antagonist inconclusive and IMPase Li inh 19%[38.3 µM].
Screening CC(=O)Oc1ccc(N2C(=O)C3C4C=CC(O4)C3C2=O)cc1 (stereo not drawn) returned HPGD block 32µM*, IMPase cell inh -1, ALDH1A1 inh 0.45µM*, 12-hLO inh -18%, NPSR antagonist -16%[46.1 µM] and IMPase Li inh -4%[38.3 µM].
Screening Cc1ccc(NC(=O)Cn2cccc2)cc1C returned HPGD block inconclusive, IMPase cell inh -3, ALDH1A1 inh -17%, 12-hLO inh 4%, NPSR antagonist -1%[46.1 µM] and IMPase Li inh -13%[38.3 µM].
Screening COc1ccc2cc(C(=O)NCc3ccccc3)c(=Nc3ccc(C(=O)O)cc3)oc2c1 returned ALDH1A1 inh inconclusive, NPSR antagonist -51% and IMPase Li inh -1%.
